Results on 66 molecules are retold here after ChEMBL document CHEMBL3988442, “University of Dundee, Small-Polar-MMV Screening Library” (2021).

The experiment concerns Leishmania donovani. The experiment is described as follows: Leishmania intramacrophage assay. Format: functional, organism-based. Also noted: scale not given: in the data most compounds retested in dose-response had high values.

The campaign covered roughly 69,000 compounds. About 1,000 (1.4%) showed an effect of 50% or more. Many of the other results were omitted from the sample, so strong results are more common in it than they were.

As for `CC(Oc1ccccc1C#N)C(=O)NC1CC1` (stereo unspecified), the “Percent Effect” value (30.3 µM, […]) amounted to 8.957%. Same read-out and setting: next, `Cc1cnn(C2CN(c3nc(C)cc(N(C)C)n3)C2)c1`: 24.16%; `CN(CCc1noc(C2CC2)n1)C(=O)CN1C(=O)COc2ccccc21`: 99.57%; `CC1CCN(CC(=O)N(C)CCc2noc(C3CC3)n2)C1=O` (stereo unspecified): 26.42%. Turning to `CN(Cc1noc2c1CCCC2)C(=O)CN1C(=O)COc2ccccc21`, the “Percent Effect” value (30.3 µM, […]) is given as 18.25%. On the same count and under the same terms, with `CC(C)Oc1ncccc1CNC(=O)c1ccccn1` the figure was -8.458%. Same read-out and setting: next, `CN(Cc1ccc(F)c(F)c1)Cc1cc2c(cc1Br)OCCO2`: 17.19%; `Cc1ccc(CNCC2Cn3nncc3CO2)o1` (stereo unspecified): 8.133%. On the same count and under the same terms, with `c1coc(CNCC2Cn3nncc3CO2)c1` (stereo unspecified) the figure was 55.14%; with `c1cc(CNCC2Cn3nncc3CO2)ccn1` (stereo unspecified), 1.96%; with `CCNc1ccnc(NCC2(N(C)C)CCOCC2)n1`, 31.76%. On to `CCc1ncc(C(=O)N2CC(Oc3ccccc3Cl)C2)cn1`, for which the “Percent Effect” value (30.3 µM, […]) is listed as 18.16%. The same measure, in the same setting: next, `COCCN1C[C@H]2CCN(C(=O)c3cc(C)on3)CC[C@H]2S1(=O)=O`: -11.97%. `Cc1ccc(CNC(=O)NCc2csc(C)n2)cn1`: the “Percent Effect” value (30 µM, 30.03 µM) came to 22.66%.

On to `Cc1nnc2n1CCN(CCCS(=O)(=O)c1ccccc1)C2`, for which the “Percent Effect” value (30.3 µM, […]) worked out at 27.12%. Still for that read-out and setting: next, `CN(C)c1ncnc2c1CCN(CC1CCOCC1)CC2.O=C(O)C(F)(F)F`: 3.553%; `CCN(CC)c1ncnc2c1CCN(CC1CCOCC1)CC2.O=C(O)C(F)(F)F`: 50.25%; `CCN(C)c1ncnc2c1CCN(CC1CCOC1)CC2.O=C(O)C(F)(F)F` (stereo unspecified): -1.105%. Same read-out and setting: with `Cc1ccc(CN2CCn3c(CNS(C)(=O)=O)nnc3C2)s1` the figure was 21.51%; with `COc1cc(OC)nc(N2CCC3(CC2)OCCCC3O)n1` (stereo unspecified), 12.31%. Same read-out and setting: with `c1cc(-c2ccc(CN3CCCC4(CCNC4)C3)s2)[nH]n1` (stereo unspecified) the figure was 24.83%.

Regarding `Fc1cnccc1CN1CCCC2(CCN(c3ncccn3)CC2)C1.O=C(O)C(F)(F)F`, the “Percent Effect” value (30.3 µM, […]) is recorded as 6.498%. Take `Cc1cc(C(C)NCCN2CCC(N(C)C)CC2)c(C)s1` (stereo unspecified): the “Percent Effect” value (30.3 µM, […]) turned out to be 59.42%. On to `CC(NCCN1CCC(N(C)C)CC1)c1ccc(F)cc1N(C)C` (stereo unspecified), for which, under “30.3 µM, […]”, the “Percent Effect” value was determined as 15.55%. Same read-out and setting: next, `Cc1cc(Br)cnc1NCCN1CCC(N(C)C)CC1`: 96.65%; `CC(=O)N1CCN(CCNc2ncc(Br)cc2C)CC1`: 1.457%. Still for that read-out and setting: next, `CC(NCCN1CCC(N(C)C)CC1)c1ccc(Cl)s1` (stereo unspecified): 43.03%. Still for that read-out and setting: with `COC1CCN(CCNc2ncc(Br)cc2C)CC1` the figure was -8.998%; with `COCCN1CCN(Cc2c(C3CCNCC3)[nH]c3ncccc23)CC1.Cl`, 15.04%. Consider `Cn1cc(CN2CCc3onc(C(=O)Nc4cccnc4)c3C2)cn1`, for which the “Percent Effect” value (30.3 µM, […]) amounted to 24.89%. Still for that read-out and setting: with `CC(C)(C)C(=O)N1CCC(c2cnc(-c3cn[nH]c3)cn2)CC1` the figure was -18.54%; with `COc1ccc(Cl)cc1CS(=O)(=O)Cc1nc(C2CC2)no1`, 28.37%; with `COc1ccc(Cl)cc1CS(=O)(=O)Cc1noc(C)n1`, 34.45%. Same read-out and setting: next, `COc1ccc(Cl)cc1CS(=O)(=O)Cc1nc(C)no1`: 60.61%; `O=C(NCCN1CCOCC1)c1cc(-c2ccccc2Cl)[nH]n1`: -6.582%.

Turning to `CC(C)c1noc(CN2CCN(C(=O)c3ccncc3F)CC2)n1`, the “Percent Effect” value (30 µM) turned out to be 25.95%. For `O=C1C(N2CCN(c3ccc(O)cc3)CC2)CCN1C1CCOCC1` (stereo unspecified), the “Percent Effect” value (30.3 µM, […]) was -7.233%. The same measure, in the same setting: with `O=C(Nc1ccc(CC(=O)N2CCSCC2)cc1)NC1CCCC1` the figure was -9.117%. Consider `O=C(Nc1ccc(CC(=O)N2CCSCC2)cc1)NC1CC1`, for which, under “30.3 µM, […]”, the “Percent Effect” value came to 50.93%. The same measure, in the same setting: with `O=C(Nc1ccc(CC(=O)N2CCCC2)cc1)NC1CC1` the figure was 15.08%.

`O=C1[C@H]2CC[C@H](CN(C3CSCCSC3)C2)N1Cc1cscn1`: the “Percent Effect” value (30 µM, 30.03 µM) is on record as -11.37%.

In the case of `Cn1cc(N2CC3(CCN(Cc4nccn4C)C3)CC2=O)cn1.O=C(O)C(F)(F)F` (stereo unspecified), the “Percent Effect” value (30.3 µM, […]) turned out to be 58.91%. The same measure, in the same setting: next, `Cn1ccc(CN2CCCC23CCN(Cc2nccn2C)CC3)n1.O=C(O)C(F)(F)F.O=C(O)C(F)(F)F`: 27.16%. Still for that read-out and setting: with `Cc1cccc(N2CC3(CCN(Cc4nccn4C)C3)CC2=O)c1.O=C(O)C(F)(F)F` (stereo unspecified) the figure was 24.22%. Regarding `CN1CC(=O)N(c2cnn(C)c2)CC12CCN(Cc1nccn1C)C2.O=C(O)C(F)(F)F.O=C(O)C(F)(F)F` (stereo unspecified), the “Percent Effect” value (30 µM, 30.03 µM) is on record as 3.871%. With `Cc1ccc(N2CC3(CCN(Cc4nccn4C)C3)CC2=O)s1.O=C(O)C(F)(F)F` (stereo unspecified), where the note is “30.3 µM, […]”, the “Percent Effect” value amounted to 55.03%.

Regarding `Cc1ccccc1N1CC2(CCN(Cc3nccn3C)C2)CC1=O.O=C(O)C(F)(F)F` (stereo unspecified), for the setting “30.3 µM, […]”, the “Percent Effect” value was -1.583%. The same measure, in the same setting: with `CN(C)CCN1CCCC12CCN(Cc1nccn1C)CC2.O=C(O)C(F)(F)F.O=C(O)C(F)(F)F.O=C(O)C(F)(F)F` the figure was 52.43%; with `Cn1cc(CN2CCCC23CCN(Cc2nccn2C)CC3)cn1.O=C(O)C(F)(F)F.O=C(O)C(F)(F)F`, 22.67%; with `Cn1ccnc1CN1CCC2(CC(=O)N(c3ccsc3)C2)C1.O=C(O)C(F)(F)F` (stereo unspecified), 19.56%. With `OC(COCc1ccccc1Cl)CN1CCC(c2ccn[nH]2)CC1` (stereo unspecified), for the setting “30 µM”, the “Percent Effect” value is given as 17.67%. Still for that read-out and setting: next, `O=C(Cc1csc(-c2ccsc2)n1)N1CCN(c2cnccn2)CC1`: 8.045%. For the molecule `Cc1cc(C(=O)N2CCn3cc(CN(C)C)nc3C2)no1`, the “Percent Effect” value (30.3 µM, […]) is given as 18.85%.

Regarding `CC(O)CN1CCN(C(=O)c2ccn(-c3ccc(F)cc3)n2)CC1` (stereo unspecified), the “Percent Effect” value (30.3 µM, […]) is -32.18%.

For the molecule `Cn1ccc(C(=O)N2CCC(Cc3cnc4[nH]ccc4c3)CC2)n1`, the “Percent Effect” value (30 µM, 30.03 µM) was 27.84%.

For `CO[C@@H]1CC[C@@H](N(C)C(=O)COc2ccc(F)cc2)[C@H]1O`, under “30 µM, 30.03 µM”, the “Percent Effect” value is -20.57%. For the molecule `CCc1nn(-c2cc(Oc3cc(C)ccc3C)nc(C)n2)c(N)c1C#N`, the “Percent Effect” value (30.3 µM, […]) worked out at 18.36%.

With `CCc1nn(-c2cc(Oc3cc(C)ccc3C)ncn2)c(N)c1C#N`, the “Percent Effect” value (30.3 µM, […]) is on record as 55.59%. `Cc1ccc(C)c(Oc2cc(-n3nc(C)c(C#N)c3N)nc(C)n2)c1`: the “Percent Effect” value (30.3 µM, […]) is reported as 6.945%. On to `NCC(=O)N1CCCC(O)(CN2CCN(c3ccccc3)CC2)CC1` (stereo unspecified), for which, for the setting “30.3 µM, […]”, the “Percent Effect” value was 24.84%. Turning to `CSCCCN1CCN(c2ccc(Cl)cn2)CC1`, the “Percent Effect” value (30.3 µM, […]) stood at 30.03%. For `Cc1nc(CNC(=O)N2CCN(c3ccc(Cl)cn3)CC2)no1`, for the setting “30.3 µM, […]”, the “Percent Effect” value is recorded as -6.718%.

Consider `Cc1nc(CN2CCN(c3ccc(Cl)cn3)CC2)no1`, for which, under “30.3 µM, […]”, the “Percent Effect” value was determined as 51.54%. Still for that read-out and setting: with `CS(=O)(=O)CCN1CCN(c2ccc(Cl)cn2)CC1` the figure was 0.04205%; with `Clc1ccc(N2CCN(CCCN3CCCCC3)CC2)nc1`, 68.75%. Consider `Cc1nc(CN2CCN(Cc3nccn3C)CC2)no1`, for which the “Percent Effect” value (30 µM, 30.03 µM) is given as 11.72%.
